# Source: PubChem BioAssay AID1117290 (Broad Institute, 2014)
# Measured potencies and affinities stand elsewhere. Active and inactive are the calls of the source.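 Rule for the calls: active = every replicate test called active, each showing a drop in signal with a fitted potency within twice the top tested dose; inconclusive = tests disagree, or fits are weak, flat midrange or poor; inactive = every test flat, rising or fitted past the limit.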
# Experiment: lung carcinoma cell viability loss – CellTiter-Glo luminescence, dry powder, set 18, cytotoxicity control, dose response (AID 1117290)
row,Structure (SMILES),outcome
1,COc1ccc(C(=O)Nc2cc(C(F)(F)F)ccc2N2CCCCC2)cc1S(=O)(=O)O,inactive
2,Cc1ccc(NC(=O)NC2(C(=O)N3CCOCC3)CCCCC2)cc1,inactive
3,CC(=O)N1CCN(C(=O)C2(NC(=O)Nc3ccc(C(F)(F)F)cc3)CCCC2)CC1,inactive
4,COc1ccc(C(=O)O)cc1S(=O)(=O)N1CCN(c2ccc(C(F)(F)F)cc2N)CC1,inactive
5,CC(=O)N1CCN(C(=O)C2(NC(=O)Nc3ccc(F)cc3)CCCCC2)CC1,inactive
6,O=S(=O)(Nc1cc(C(F)(F)F)ccc1N1CCCCC1)c1ccccc1,inactive
7,CC(=O)N1CCN(C(=O)C2(NC(=O)Nc3ccc(F)cc3)CCCC2)CC1,inactive
8,O=[N+]([O-])c1ccc(S(=O)(=O)Nc2cc(C(F)(F)F)ccc2N2CCCCC2)c([N+](=O)[O-])c1,inactive
9,Cn1cnc(S(=O)(=O)Nc2cc(C(F)(F)F)ccc2N2CCCCC2)c1,inactive
10,Cc1ccc(NC(=O)NC2(C(=O)N3CCNCC3)CCCCC2)cc1,inactive
